High-throughput results: PubChem BioAssay, National Center for Advancing Translational Sciences (NCATS)
15-hLO inh = blocks human 15-lipoxygenase activity. AID 887. purified 15hLO-1, xylenol orange hydroperoxide absorbance. P16050. 1.4% of 74,000 active. Potency, µM (highest dose often 57.1 µM), without a hit: at the highest dose activity change, negative = inhibition, usual class: inhibitors; also: % is scaled to controls: 0 for no effect and ±100 for the full control effect; nearly all actives have a fitted effect of over 55% in size
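40 nM 15hLO-1 + cpd, 15 min RT; start w/ 50 uM AA (final), 6 min RT; stop/detect w/ 200 uM XO + 300 uM Fe(II) in 50 mM H2SO4, 30 min; A573/A405. Buffer 25 mM Hepes pH 7.5, 0.01% Triton X-100. No-enzyme wells as negative control.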
Hsp90 Hop PPI = changes Hsp90-Hop TPR2A binding signal, up or down. AID 595. 0.44% of 71,000 active. AlphaScreen TPR2A-His6 binding biotin-Hsp90 C-terminal peptide. Potency, µM (top dose mostly 57 µM), without a hit: at the top dose activity change, negative = inhibition; active = well fitted curve in either direction with a large enough effect; inconclusive = small, poorly fitted or top-dose-only effect, or another doubt; also: % is scaled to controls: 0 for no effect and ±100 for the full control effect
GBA activity = alters purified human glucocerebrosidase activity | Potency, µM | P04062 | 1.1% of 48,000 active | purified enzyme, resorufin glucoside fluorescence (screen aimed at inhibitors), 20 min | AID 360; in the data active = potency below about 15 µM; inconclusive = mostly about 16 µM to 33 µM;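 also: the screen sought inhibitors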
Target sequence (P04062 whole entry, looked up): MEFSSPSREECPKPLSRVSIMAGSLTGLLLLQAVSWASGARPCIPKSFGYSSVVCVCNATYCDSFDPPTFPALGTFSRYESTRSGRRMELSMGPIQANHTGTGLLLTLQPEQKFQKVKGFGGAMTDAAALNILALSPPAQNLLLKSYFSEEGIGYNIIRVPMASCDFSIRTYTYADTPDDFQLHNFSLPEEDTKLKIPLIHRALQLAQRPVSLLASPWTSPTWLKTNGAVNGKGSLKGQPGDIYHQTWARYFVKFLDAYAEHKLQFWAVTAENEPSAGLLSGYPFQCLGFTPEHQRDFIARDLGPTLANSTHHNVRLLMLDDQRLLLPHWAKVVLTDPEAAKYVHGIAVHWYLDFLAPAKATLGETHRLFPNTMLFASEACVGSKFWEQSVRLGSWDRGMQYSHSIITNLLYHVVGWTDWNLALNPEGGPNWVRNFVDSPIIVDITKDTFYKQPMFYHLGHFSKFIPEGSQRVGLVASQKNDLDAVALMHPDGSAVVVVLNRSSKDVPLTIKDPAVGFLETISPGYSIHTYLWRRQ
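Compounds titrated against 0.2 nM normal enzyme, 30 uM resorufin beta-D-glucopyranoside substrate, citrate/phosphate buffer with taurocholate and tween-20, pH 5.9. Reaction ran 20 min at room temperature; fluorescence (Ex 548/Em 600) gave AC50.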
USP2a inhib = USP2a (human) protease inhibition; USP2a enzymatic assay, qHTS inhibition; AID 927; Potency, µM (doses to about 38.3 µM), without a hit: at the highest dose activity change, negative = inhibition, actives largely listed as inhibitors; O75604; 0.1% of 60,000 active; also: nearly all actives have a fitted effect of over 60% in size
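Coupled readout: USP2-cleaved Ub-PLA2 (20nM final) turns over NBD C6-HPC (20uM final), Ex 460nm/Em 535nm after 2.5 h, time-zero read flagging artifacts. Enzyme (20nM final, pH 8.0 Tris) given 30 min RT with compound first; NEM defines full inhibition.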
Bst PK mod = modulators of Bacillus stearothermophilus pyruvate kinase; purified pyruvate kinase, luminescence ATP production; ribose 5-phosphate activator present at AC10; Potency, µM; 1.2% of 51,000 active; AID 361; in the data active = potency below about 11 µM; inconclusive = mostly about 12 µM to 25 µM;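 the screen sought inhibitors and activators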;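 also: scaled between full activation by ribose 5 phosphate and full inhibition by luteolin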
Tau filament bind = binds recombinant human tau filaments. P10636. recombinant tau filaments, thioflavin S fluorescence, 15 h; filaments grown with octadecylsulfate alongside compound. Potency, µM (doses to about 57.1 µM), for the others: at the highest dose activity change, negative = inhibition. 2% of 71,000 active. AID 596;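 also: % is scaled to controls: 0 for no effect and ±100 for the full control effect; actives lower thioflavin S fluorescence by blocking filaments or displacing dye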
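Read-out: ThS fluorescence, 450 nm excitation/510 nm emission; lower signal marks blocked filament formation or displaced dye. Tau at 1 uM with 30 uM ODS, 10 uM ThS, 5 mM DTT, 100 mM NaCl, 10 mM HEPES pH 7.4; 15 h, 37 C.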
Starred values were filed as active, the others as inactive; [ ] = another dose, or the depositor's remark. This is a sample that favours compounds with a hit; in the whole collection about 4.6% have one here. Unless noted, calls follow the shape of the dose curve; as a rule, active = well fitted curve in the direction sought with a large enough effect; inconclusive = small, poorly fitted or top-dose-only effect, or another doubt; inactive = no such curve, though single readings can be large; an effect the other way counts as inactive or inconclusive. Potency is read from the fitted curve at half-maximal effect.

How did O=C(Nc1ccc2nn(-c3ccccc3)nc2c1)c1ccc(Br)o1 do in these assays?
15-hLO inh: -16%; Hsp90 Hop PPI: -2%; GBA activity: >77; USP2a inhib: 20%; Bst PK mod: >57; Tau filament bind: inactive

What do the screens show for `c1ccc(-c2nnc(CN3CCCc4ccccc43)o2)cc1`?
15-hLO inh: inconclusive; Hsp90 Hop PPI: -21%; GBA activity: >77; USP2a inhib: 21%; Bst PK mod: >57; Tau filament bind: 64%

How did CCOC(=O)Cc1c(C)c2ccc(N(CC)CC)cc2oc1=O do in these assays?
15-hLO inh: -1%; Hsp90 Hop PPI: 25µM*; USP2a inhib: -13%; Tau filament bind: 272%

How did Cc1c(Cc2ccccc2)sc(N)c1C(N)=O do in these assays?
15-hLO inh: inconclusive; Hsp90 Hop PPI: -11%; USP2a inhib: 34%; Tau filament bind: 16µM*

What do the screens show for `O=C(Oc1cccc(NC(=O)c2ccco2)c1)c1cccc(S(=O)(=O)N2CCCC2)c1`?
15-hLO inh: -12%; Hsp90 Hop PPI: -1%; GBA activity: inactive; USP2a inhib: 35%; Bst PK mod: >57; Tau filament bind: 4%

What do the screens show for `CCCNC(=O)OC[C@@H]1O[C@H](CCO/N=C\[C@@H](C)[C@H](OCc2ccccc2)C(C)C)C=C[C@@H]1Oc1ccc(OC)cc1`?
15-hLO inh: 4%[11.4 µM]

Results for CCOC(=O)CCc1c(C)c2ccc(O)cc2oc1=O ?
15-hLO inh: -3%; Hsp90 Hop PPI: -2%; GBA activity: >77; USP2a inhib: -8%; Bst PK mod: >57; Tau filament bind: 2%

How did Cc1csc(NC(=O)c2ccccc2O)n1 do in these assays?
15-hLO inh: -22%; Hsp90 Hop PPI: -5%; GBA activity: >77; USP2a inhib: -21%; Tau filament bind: -3%

What do the screens show for `O=C(c1ccccc1)c1cc(F)c(N2CCOCC2)cc1Cl`?
15-hLO inh: -2%

How did O=C(c1ccco1)[C@@H]1[C@@H]2C(=O)N(c3ccc(F)cc3)C(=O)[C@@H]2C2c3ccccc3C=CN21 (stereo partly specified) do in these assays?
15-hLO inh: -3%; Hsp90 Hop PPI: -9%; GBA activity: >77; USP2a inhib: 38%; Bst PK mod: >57; Tau filament bind: 148%

Results for COc1ccc(NC2=NCCC(=O)N2Cc2cccs2)cc1 ?
15-hLO inh: -1%; Hsp90 Hop PPI: -10%; GBA activity: >77; USP2a inhib: 2%; Bst PK mod: >57; Tau filament bind: 7%

What do the screens show for `CC(CCc1ccco1)NC(=O)Cn1nc(Cc2ccncc2)c2ccccc2c1=O` (stereo unspecified)?
15-hLO inh: 9%; Hsp90 Hop PPI: -1%; Tau filament bind: 6%

How did Cc1cc(/C=C\c2ccc3cc(N(C)C)ccc3[n+]2C)c(C)n1-c1ccccc1 do in these assays?
Hsp90 Hop PPI: inconclusive; USP2a inhib: 55%[17.1 µM]; Tau filament bind: 3.2µM*

How did CCOC(=O)c1cnc(-n2cc(C)cn2)nc1Nc1ccccc1OC do in these assays?
15-hLO inh: 71%; Hsp90 Hop PPI: -3%; GBA activity: 12*; USP2a inhib: 32%; Bst PK mod: >57; Tau filament bind: 59%

What do the screens show for `COc1ccc(N=c2oc3c(OC)cccc3cc2C(=O)NCc2ccco2)c(OC)c1`?
15-hLO inh: -9%; Hsp90 Hop PPI: -7%; GBA activity: 2.1*; USP2a inhib: 98%; Bst PK mod: >57; Tau filament bind: 1.3µM*

How did COc1ccc(-c2ccc(-c3noc(-c4ccccc4OC)n3)c(OC)n2)cc1 do in these assays?
15-hLO inh: -7%; Hsp90 Hop PPI: 2%; GBA activity: 12*; USP2a inhib: 36%; Bst PK mod: >57; Tau filament bind: 483%

Results for CC(C)c1ccc(OCC(O)CN2CCN(c3ccccc3)CC2)cc1 (stereo unspecified) ?
15-hLO inh: -27%; Hsp90 Hop PPI: -7%; GBA activity: inconclusive; USP2a inhib: 3%; Bst PK mod: >57; Tau filament bind: -17%

What do the screens show for `CC(C)N1CCc2c(sc(N)c2C#N)C1`?
Bst PK mod: >26

What do the screens show for `CNc1nc(-c2ccc(Cl)cc2)cs1`?
15-hLO inh: -19%; Hsp90 Hop PPI: -4%; GBA activity: >77; USP2a inhib: 0%; Bst PK mod: 8.1*; Tau filament bind: 7%

Results for CN(C(=O)C1CCN(S(=O)(=O)c2cccs2)CC1)C1CCCCC1 ?
15-hLO inh: 6%; Hsp90 Hop PPI: -1%; GBA activity: 13*; USP2a inhib: -1%; Bst PK mod: >57; Tau filament bind: 9%

What do the screens show for `Clc1ccc2[nH]c3c(c2c1)CCc1cn[nH]c1-3`?
15-hLO inh: inconclusive; Hsp90 Hop PPI: -4%; USP2a inhib: inconclusive; Tau filament bind: 16µM*

How did Cc1ccccc1-c1noc(-c2ccc(O)cc2)n1 do in these assays?
15-hLO inh: -25%[11.4 µM]; Hsp90 Hop PPI: -4%[11 µM]; USP2a inhib: -4%[7.66 µM]; Tau filament bind: inconclusive

How did CC(C)(C)c1cc(-c2ccco2)c(C#N)c(SCC#N)n1 do in these assays?
Bst PK mod: >26

Results for COc1cccc(C2CC(c3ccccc3Cl)Nc3ncnn32)c1 (stereo unspecified) ?
15-hLO inh: 10%; Hsp90 Hop PPI: -1%; GBA activity: inactive; USP2a inhib: 11%; Bst PK mod: 8.4*; Tau filament bind: -10%

How did O=[N+]([O-])c1cc(Cl)cc2c1nc(NCCO)c1ccccc12 do in these assays?
15-hLO inh: -15%[11.4 µM]; Hsp90 Hop PPI: -9%[11 µM]; Tau filament bind: 4µM*

Results for CCOc1ccc(C(=O)NCC(C)CN(C)C)cc1OCC (stereo unspecified) ?
15-hLO inh: -3%; Hsp90 Hop PPI: -4%; GBA activity: >77; USP2a inhib: -2%; Bst PK mod: >57; Tau filament bind: 13%

What do the screens show for `N#Cc1c(N)oc(-c2ccc3c(c2)OCO3)c1-c1ccc2c(c1)OCO2`?
15-hLO inh: 25µM*; Hsp90 Hop PPI: -7%; GBA activity: >77; USP2a inhib: 25%; Bst PK mod: >57; Tau filament bind: -12%

What do the screens show for `Cc1sccc1C1C(C#N)=C(N)SC(N)=C1C#N`?
Bst PK mod: >26

What do the screens show for `Cc1nc2cc(NC(=O)Nc3ccc(N4CCOCC4)cc3)ccc2n1C`?
15-hLO inh: 3%; Hsp90 Hop PPI: -11%; GBA activity: >77; USP2a inhib: 6%; Bst PK mod: >57; Tau filament bind: 25µM*

What do the screens show for `CCCCOn1c(C)c(C(=O)OCC)c2c3nonc3ccc21`?
15-hLO inh: -10%; Hsp90 Hop PPI: 32µM*; GBA activity: >77; USP2a inhib: inconclusive; Bst PK mod: >57; Tau filament bind: 18%
